We go through twelve molecules from PubChem BioAssay (NCI).

The panel holds about 83,000 compounds, 20% with a hit somewhere; the sample as a whole holds those more often.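 Activity criterion: percent growth below 10, measured after cells in 96-well plates were exposed to a single compound concentration for 48 hours.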 A number with no mark means an inactive call. The source made the active and inactive calls.

What all share (assay): NCI-60 one-dose screen, 48 h (100 = growth as untreated, 0 = no growth, -100 = all killed)
What all share (conditions): 10 µM

Test [1] deals with SR leukemia.
Test [2] concerns RPMI-8226 leukemia.
Test [3] concerns OVCAR-8 ovarian.
In test [4] the test system is OVCAR-5 ovarian.
The subject of test [5] is OVCAR-4 ovarian.
Test [6] has as its system SK-OV-3 ovarian.
The subject of test [7] is IGROV1 ovarian.
Test [8] has as its system OVCAR-3 ovarian.
The test system of test [9] is HS 578T breast.
For test [10], the system named is NCI/ADR-RES ovarian.

As to `Nc1nc2c(F)c(F)c(F)c(F)c2s1`, the growth was 86.5% in [1]; 108% in test [2]; 99.7% in test [3]; 104% in test [4]; 104% in test [5]; 99.5% in [6]. Also, the growth in test [7] is 101%; in test [8], 104%; in test [9] it was 100%; in test [10], 104%.
Consider `N#Cc1c(-c2ccc(Cl)cc2)cc(-c2ccccc2)nc1OCc1ccccc1`, for which the growth in test [1] is 42.2%; in test [2] it was 60.3%; in [3], 93%; in test [4], 92.9%; in [5] it was 76.9%; in test [6], 83.1%. Further, the growth in test [7] was 87%; in test [8], 97.9%; in test [9], 85.2%; in [10], 76%.
In the case of `N#C/C(=C\c1ccc(N(c2ccccc2)c2ccccc2)cc1)C(N)=O`, the growth is 69.1% in test [1]; 19.8% in test [2]; 75.1% in test [3]; -60.6% (active) in test [4]; 4.67% (active) in [5]; 56% in test [6]. For the same molecule, the growth in [7] is -21.2% (active); in test [8] it was 3.69% (active); in test [9], 99.2%; in [10], 57.4%.
With `O=C(NO)c1ccc(Cn2ccc3c(NCc4ccccc4)ncnc32)cc1`, the growth is 12.7% in [1]; 17.2% in test [2]; -37.8% (active) in [3]; -8.63% (active) in test [4]; 36% in test [5]; -30.5% (active) in [6]. Besides, the growth in test [7] is -40.1% (active); in test [8] it was 8.99% (active); in test [9] it was -0.0703% (active); in test [10] it was -32.1% (active).
In the case of `O=C(NO)c1ccc(Cn2ccc3c(Nc4ccccc4)ncnc32)cc1`, the growth in [1] is 11.9%; in test [2] it was 20.3%; in test [3], -21.4% (active); in test [4] it was 0.443% (active); in test [5] it was 38.7%; in test [6], -7.35% (active). Moreover, the growth in [7] is -30.8% (active); in [8] it was 19.7%; in [9], 9.25% (active); in [10], -29.4% (active).
On to `O=C(CNc1nc(-c2ccccc2)cs1)Nc1ccc(Cl)cc1`, for which the growth in test [1] was -18.7% (active); in [2], 2.96% (active); in [3], -28.8% (active); in [4] it was -95.4% (active); in test [5] it was -33.8% (active); in test [6], -82.9% (active). Further, the growth in test [7] is -78.6% (active); in test [8] it was -36.6% (active); in [9] it was -3.04% (active); in [10], -30.3% (active).
Turning to `C=C1CCC2C3(C)COC(c4cccc(F)c4)OC3CCC2(C)C1CC(O)C1=CCOC1=O` (stereo not given), the growth was 40.4% in test [1]; 20.6% in test [2]; 15.1% in test [3]; 76.1% in test [4]; 67.1% in [5]; 108% in [6]. Besides, the growth was 61.1% in test [7], 62.1% in [8], 74.6% in test [9] and 4.5% (active) in test [10].
`O=c1cc(-c2ccccc2)oc2cc(OCCCCNCc3ccccc3)cc(O)c12`: the growth in test [1] is -29.7% (active); in [2] it was -22.6% (active); in test [3] it was 52.6%; in test [4], 92.1%; in test [5], 34.7%; in [6] it was 61.1%. Moreover, the growth in test [7] is 63.8%; in [8], 64.3%; in test [9] it was 39.6%; in test [10] it was -68.4% (active).
`N#Cc1c(NC(=O)c2ccc(C(O)(C(F)(F)F)C(F)(F)F)cc2)sc2c1CCC(=O)C2`: the growth was -6.36% (active) in [1]; 6.42% (active) in test [2]; -7.08% (active) in test [3]; -60.8% (active) in test [4]; -29.6% (active) in test [5]; -38.9% (active) in test [6]. Also, the growth in test [7] is -27.6% (active); in test [8] it was -53.1% (active); in test [9] it was -22% (active); in [10], -60.4% (active).
Turning to `O=C(CSc1nnc(-c2ccc3nc(-c4ccc(Cl)cc4)[nH]c3c2)o1)Nc1ccc(Br)cc1`, the growth is 3.26% (active) in test [1]; 0.539% (active) in test [2]; -43.5% (active) in [3]; 39.5% in [4]; 16.4% in [5]; 60.2% in test [6]. Moreover, the growth is 23.2% in test [7], -15.9% (active) in test [8], -16.5% (active) in test [9] and 10.9% in test [10].
Take `Cc1ccc(F)cc1N/C=c1\s/c(=C(\C#N)C(=O)Nc2ccccc2)n(-c2ccccc2)c1=O`: the growth was 75.4% in [1]; 84.9% in [2]; 53.9% in test [3]; 72.5% in [4]; -26.9% (active) in test [5]; 78.1% in test [6]. The growth was 61.5% in [7], 99% in [8], 37% in test [9] and 42.6% in [10].
With `Cc1cc(C)nc(NS(=O)(=O)c2ccc(N/C(N)=N/c3nccc(-c4ccccc4)n3)cc2)n1`, the growth in test [1] is 53.8%; in [2] it was 60.8%; in [3] it was 77.7%; in [4] it was 76.1%; in [5] it was 67.3%; in [6], 52.9%. The growth in test [7] is 38.9%; in test [8], 86.8%; in test [9], 48.1%; in test [10] it was 84.5%.
